In the library only some 32% were active in any assay of this set; here they are far more common.
CYP2C9 activ: CYP2C9 (human) activation | P11712 | recombinant CYP2C9, luciferin-H conversion, luminescence; hits give high values; factor 1 = untreated enzyme, 0 = blocked | activation factor at 5 µM | 1.4% of 96,000 active;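 active = activation factor of 2 or more for CYP2C9 at a 5 µM dose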
PostGolgi ctrl: growth of the yeast control strain, post-Golgi counter-screen. efflux-deficient yeast background strain, growth absorbance A615, 16 h. inhibition, % at 10 µM. 5% of 98,000 active
CYP2C19 inhib: human CYP2C19 inhibition; P33261; CYP2C19 Supersomes, luciferin-H EGE luminescence, 30 min; inhibition, % at 5 µM; 21% of 96,000 active; AID 778;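 active = CYP2C19 inhibition above a set limit at 5 µM in the primary screen, cut at about 50% in these data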
Target sequence (P33261 whole entry, looked up): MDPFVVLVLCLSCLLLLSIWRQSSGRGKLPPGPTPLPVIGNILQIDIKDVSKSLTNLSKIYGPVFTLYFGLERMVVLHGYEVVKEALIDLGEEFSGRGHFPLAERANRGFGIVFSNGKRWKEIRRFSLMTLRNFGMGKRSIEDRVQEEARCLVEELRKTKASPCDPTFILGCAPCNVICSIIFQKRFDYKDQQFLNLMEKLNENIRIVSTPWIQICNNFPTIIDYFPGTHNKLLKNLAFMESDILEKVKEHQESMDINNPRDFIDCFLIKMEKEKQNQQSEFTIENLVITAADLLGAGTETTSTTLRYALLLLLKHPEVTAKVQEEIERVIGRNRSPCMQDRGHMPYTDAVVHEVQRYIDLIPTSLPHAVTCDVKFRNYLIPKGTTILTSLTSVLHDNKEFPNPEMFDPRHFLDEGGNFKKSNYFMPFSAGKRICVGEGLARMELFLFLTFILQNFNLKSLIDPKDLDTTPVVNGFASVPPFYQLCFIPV
PostGolgi yeast: growth inhibition of a yeast mutant, post-Golgi transport screen | post-Golgi transport phenotypic cell assay | inhibition, % at 10 µM | 0.9% of 98,000 active | AID 739;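 note: yeast cells grown in 1536-well plates; yeast grown about 18 h at 30C before absorbance read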
CYP2C9 inh: inhibitors of human CYP2C9; P11712; CYP2C9 Supersomes, luciferin-H conversion, luminescence; inhibition, % at 5 µM; 20% of 96,000 active; AID 777;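 active = blocking of liver enzyme CYP2C9 beyond about 50% at 5 µM, limit read from the data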
CYP2C19 act: activators of human cytochrome P450 2C19; recombinant CYP2C19, luciferin-H EGE luminescence; hits give high values; 0 = fully inhibited enzyme, 1 = untreated enzyme; activation factor at 5 µM; 96,000 tested, under 10 active; AID 1025;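 active = activation factor of at least 2 at 5 µM in the primary screen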
Numbers stand for hits; - = inactive; . = no result shown. Cut-off read from the data, not from the text of the source, unless noted: active = inhibition above about 30%; inactive = the rest.

SMILES	CYP2C9 activ	PostGolgi ctrl	CYP2C19 inhib	PostGolgi yeast	CYP2C9 inh	CYP2C19 act
CCCSC1=C(C#N)C(c2cccnc2)C(C(=O)OCC)=C(c2ccccc2)N1 (configuration not stated)	-	-	-	-	61.7	-
CC(C)(Oc1ccc(Cl)cc1)C(=O)NCCCn1ccnc1	-	-	100	-	87	-
Cc1c(C#N)c2ccccc2n1CC(=O)NCC1CCCO1 (configuration not stated)	-	-	-	-	-	-
O=C(NC(=S)N1CCCc2ccccc21)c1ccc([N+](=O)[O-])cc1	-	-	-	-	-	-
CCOc1ccc(NC(=O)CSc2nnc(Cc3cccn3C)n2-c2ccc(OC)cc2)cc1	-	-	-	-	-	-
CC(C)CC(C(=O)NC(=O)NCc1ccccc1)N1C(=O)c2ccccc2C1=O (configuration not stated)	-	-	-	-	-	-
O=C(CSc1nnc(-c2cccnc2)n1-c1ccccc1)Nc1ccc2c(c1)OCO2	-	-	-	-	-	-
Cc1ccc(NC(=O)C2CCCN(S(=O)(=O)c3c(C)noc3C)C2)cc1F (configuration not stated)	-	-	-	-	-	-
CCOc1ccc(C(=O)CN2CCN(S(=O)(=O)c3ccc(OC)cc3)CC2)cc1	-	-	77.3	-	-	-
CCOC(=O)C(Cc1ccccc1)NC(=O)Cn1nnc(-c2ccc(SC)cc2)n1 (configuration not stated)	-	-	67	-	-	-
CCCOC(=S)Nc1ccccc1	-	-	62	-	-	-
O=C(CCCN1C(=O)c2ccccc2C1=O)Nc1ccccn1	.	-	.	-	.	.
COCc1cc(=O)n2[nH]c(-c3cccc(Br)c3)cc2n1	-	-	95	-	-	-
CCOC(=O)c1c(Nc2ccccc2)sc(/C=C2\C=Nc3ccccc32)c1O	-	-	-	-	72.8	-
CCSc1nnc(NC(=O)NCC(F)(F)F)s1	-	-	-	45	-	-
N#CC(c1ccccc1)(c1ncc(C(F)(F)F)cc1Cl)N1CCOCC1 (configuration not stated)	-	-	-	-	-	-
Cn1c(=O)c2c(nc(CN3CCC(C(N)=O)CC3)n2Cc2c(F)cccc2Cl)n(C)c1=O	-	-	-	-	-	-
Cc1ccc(N(CC(=O)O)S(C)(=O)=O)cc1Cl	-	-	-	-	-	-
CCOC(=O)c1nn(-c2ccccc2F)c(-c2ccccc2)c1C(=O)c1ccccc1	-	32	-	-	-	-
CN(C)CCCNc1ncnc2c1cnn2-c1ccccc1	-	-	-	-	-	-
Cc1cc2c(c(=O)n1CCCn1ccnc1)C(c1ccco1)C(C#N)=C(N)O2 (configuration not stated)	-	-	76	-	100	-
CC(C)(C)NC(=O)C(=O)NNC(=O)c1ccccc1	-	-	-	-	-	-
Cc1ccc(CN(C(=O)c2cc3ccccc3oc2=O)C2CCS(=O)(=O)C2)cc1 (configuration not stated)	-	-	-	-	-	-
COc1ccc(C(=O)N2CCN(c3ccccn3)CC2)cc1	-	-	67.2	-	-	-
Cc1ccc(-n2ncc3c(=O)n(CC(=O)NCC4CCCO4)cnc32)cc1 (configuration not stated)	-	-	-	-	-	-
SMILES	CYP2C9 activ	PostGolgi ctrl	CYP2C19 inhib	PostGolgi yeast	CYP2C9 inh	CYP2C19 act
Cc1ccc(-n2c3c(c(=O)[nH]c2=O)C(NS(=O)(=O)c2ccc(C)cc2)(C(F)(F)F)C(=O)N3)cc1 (configuration not stated)	-	-	-	-	-	-
Cc1ccc(Cn2nnc3c(=O)[nH]c(C(=O)NCc4ccco4)nc32)cc1	-	-	-	-	-	-
O=C(O)CCc1ccc(-c2ccccc2)n1Cc1ccco1	-	-	63	-	-	-
CNC(=O)C1CC(=O)N/C(=N/N=C(\C)c2cccs2)S1 (configuration not stated)	-	-	-	-	-	-
O=C(/C(=C/c1ccc(Cl)cc1)c1nc2ccccc2[nH]1)c1ccccc1	-	102	-	62	-	-
CCn1c(Cn2nnc(-c3ccccc3)n2)nnc1SCC(=O)Nc1cccc(C)c1C	-	-	68	-	57	-
COC(=O)c1cc2ccsc2n1CC(=O)Nc1ccc(N(C)C)cc1	-	-	53	-	-	-
CCCCN(C(=O)NC(=O)Nc1nc2ccc(OC)cc2s1)S(C)(=O)=O	-	-	-	-	-	-
CCn1c(=O)c(=O)[nH]c2cc(C(=O)NC3CCCc4ccccc43)ccc21 (configuration not stated)	-	-	-	-	-	-
COc1cc(C(=O)OCC(=O)NC2CCCC2)cc(NC(=O)c2ccco2)c1OC	-	-	78	-	73	-
Cc1ccc(C(=O)c2cc3c(cc2N)OCCO3)cc1	-	-	67	-	68	-
COc1ccccc1-c1nnc(SCC(=O)Nc2ccc(S(N)(=O)=O)cc2)n1C	-	-	-	-	76	-
O=C(c1sc2ccccc2c1Cl)N(Cc1ccco1)C1CCS(=O)(=O)C1 (configuration not stated)	-	-	71	-	70	-
CCn1nnnc1SCC(=O)c1cc(OC)ccc1OC	-	-	93	-	-	-
COc1ccc(OC)c(C(=O)CSc2nc3ncccc3[nH]2)c1	-	-	79	-	90	-
CC1CCCCN1C(=O)CSc1nnc(-c2ccco2)n1CC1CCCO1 (configuration not stated)	-	-	83.2	-	-	-
O=C(CCc1c[nH]c2ccccc12)NCC1CCCO1 (configuration not stated)	3.1	-	89	-	-	-
O=C(c1cccc(C(=O)N2CCN(c3ncccn3)CC2)c1)N1CCN(c2ncccn2)CC1	-	-	-	-	-	-
CCc1ccc(NC(=O)CCS(=O)(=O)c2cccc3nsnc23)cc1	-	-	87	-	85	-
COc1cc2c3nnc(-c4ccc(F)cc4)c-3cn(Cc3ccc(F)cc3)c2cc1OC	-	-	-	-	77.2	-
Cc1cc(C)nc(NCC(O)CNc2ccccc2Cl)n1 (configuration not stated)	.	-	.	-	.	.
COc1ccc(Cc2nc(-c3ccc(Br)cc3)no2)cc1	-	-	-	-	-	-
COc1ccc(NC(=O)C(=O)N/N=C/c2cccnc2)c(OC)c1	-	-	-	-	-	-
COc1ccc2nc(NC(=O)CSc3nc(C)cc(=O)[nH]3)sc2c1	-	-	-	-	52	-
O=c1c2sc3nc(N4CCOCC4)c4c(c3c2nnn1Cc1ccccc1)CCCC4	-	32	-	-	-	-
CC(C)(C)C(=O)Nc1nnc(CSCc2ccccc2F)s1	-	-	58.7	-	56.0	-
CCOc1ccc(C(=O)CN2CCN(S(=O)(=O)c3ccc(Br)cc3)CC2)cc1	-	-	-	-	-	-
COc1ccc(-n2c(SCC(=O)Nc3cc(C)on3)nc3ccc(O)cc3c2=O)cc1OC	-	-	-	-	-	-
COCCNC(=O)c1ccc(Cl)c(Cl)c1	-	-	-	-	-	-
